Common to all, as to assay: DAPPL (digital affinity profiling via proximity ligation, sequencing); 10 mM Tris-HCl pH 7.5, 50 mM NaCl, 1 mM DTT, 4% glycerol, room temperature, 30 min; GST-TFs on glutathione beads, 16-mer random dsDNA library, 0.1% formaldehyde crosslink after washing; high values mean tight binding
What all share (details): protein: recombinant; tags: N-terminal GST; dsDNA, one strand shown

The target in one test is T1, ELK1 (Homo sapiens, UniProt P19419 1-428).
T1 sequence: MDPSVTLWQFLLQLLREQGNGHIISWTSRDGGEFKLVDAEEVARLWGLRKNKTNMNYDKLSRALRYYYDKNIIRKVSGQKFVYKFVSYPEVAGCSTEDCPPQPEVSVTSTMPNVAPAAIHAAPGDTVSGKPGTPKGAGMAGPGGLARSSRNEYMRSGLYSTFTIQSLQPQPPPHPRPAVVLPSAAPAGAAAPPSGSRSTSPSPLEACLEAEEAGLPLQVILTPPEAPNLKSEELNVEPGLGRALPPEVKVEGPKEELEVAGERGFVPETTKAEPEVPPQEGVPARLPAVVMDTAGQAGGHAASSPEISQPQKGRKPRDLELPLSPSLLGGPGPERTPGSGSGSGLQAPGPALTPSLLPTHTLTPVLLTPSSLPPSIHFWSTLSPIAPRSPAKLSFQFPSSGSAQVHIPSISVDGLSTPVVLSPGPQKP
In outline: (§1)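 Beads coated with glutathione captured GST-fused human transcription factors that had been expressed in yeast, and the factors were then given DNA barcodes and pooled with a tag-only sample. The pools were incubated with 200 nmole of a random double-stranded 16-mer DNA library in Tris/NaCl/DTT/glycerol buffer for 30 min at room temperature, washed, crosslinked with 0.1% formaldehyde and proximity-ligated with BsaI/T4 ligase at 37 °C for 1 h. PCR amplification and Illumina NextSeq500 sequencing came last. Binding signal is each hexamer's read frequency for a factor divided by its frequency for the tag-only sample.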

A further test has as its target T2, GABPA (Homo sapiens, UniProt Q06546 1-454).
T2 sequence: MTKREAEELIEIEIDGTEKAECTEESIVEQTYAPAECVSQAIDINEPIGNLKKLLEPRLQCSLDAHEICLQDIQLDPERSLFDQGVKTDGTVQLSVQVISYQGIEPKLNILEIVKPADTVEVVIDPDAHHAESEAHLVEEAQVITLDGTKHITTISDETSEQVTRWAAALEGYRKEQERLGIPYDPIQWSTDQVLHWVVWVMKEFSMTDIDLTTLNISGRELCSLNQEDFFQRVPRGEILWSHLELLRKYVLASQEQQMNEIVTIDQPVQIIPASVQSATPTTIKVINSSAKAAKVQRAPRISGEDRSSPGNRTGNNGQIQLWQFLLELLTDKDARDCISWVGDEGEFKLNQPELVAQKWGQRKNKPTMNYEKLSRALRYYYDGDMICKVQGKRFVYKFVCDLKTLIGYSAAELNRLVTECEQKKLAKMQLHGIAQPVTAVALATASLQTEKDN
In short, it runs like this: as §1

A further test has as its target T3, ERG (Homo sapiens, UniProt P11308 1-479).
T3 sequence: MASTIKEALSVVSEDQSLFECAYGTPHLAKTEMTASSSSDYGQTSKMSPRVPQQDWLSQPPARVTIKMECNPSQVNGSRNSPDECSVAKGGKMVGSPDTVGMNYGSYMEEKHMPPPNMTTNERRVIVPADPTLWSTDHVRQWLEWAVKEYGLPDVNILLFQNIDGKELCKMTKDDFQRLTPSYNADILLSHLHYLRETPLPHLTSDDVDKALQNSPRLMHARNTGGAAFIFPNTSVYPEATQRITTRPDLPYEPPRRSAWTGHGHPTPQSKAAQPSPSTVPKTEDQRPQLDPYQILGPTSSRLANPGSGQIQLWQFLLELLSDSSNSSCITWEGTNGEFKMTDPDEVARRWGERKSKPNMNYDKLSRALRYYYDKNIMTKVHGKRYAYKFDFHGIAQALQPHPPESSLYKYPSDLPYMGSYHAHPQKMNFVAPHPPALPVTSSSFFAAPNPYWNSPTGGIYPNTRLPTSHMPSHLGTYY
In outline: as §1

A further test has as its target ELF1 (Homo sapiens, UniProt P32519 1-619). In short, it runs like this:
as §1

Another test concerns the target T4, EHF (Homo sapiens, UniProt Q9NZC4 1-300).
T4 sequence: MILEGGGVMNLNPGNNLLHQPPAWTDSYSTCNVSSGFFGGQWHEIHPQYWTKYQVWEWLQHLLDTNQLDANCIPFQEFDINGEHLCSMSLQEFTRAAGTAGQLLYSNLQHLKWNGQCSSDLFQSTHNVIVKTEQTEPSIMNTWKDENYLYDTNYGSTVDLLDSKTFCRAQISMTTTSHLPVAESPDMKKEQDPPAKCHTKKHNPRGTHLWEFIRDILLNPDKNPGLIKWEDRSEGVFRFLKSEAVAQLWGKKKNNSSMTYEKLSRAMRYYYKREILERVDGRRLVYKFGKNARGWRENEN
In short, it runs like this: as §1

In a further test the target is SPI1 (Homo sapiens, UniProt P17947 1-270). In outline: as §1
The target in another test is SPIB (Homo sapiens, UniProt Q01892 1-262). In short, it runs like this: as §1
Another test concerns the target T5, FEV (Homo sapiens, UniProt Q99581 1-238).
T5 sequence: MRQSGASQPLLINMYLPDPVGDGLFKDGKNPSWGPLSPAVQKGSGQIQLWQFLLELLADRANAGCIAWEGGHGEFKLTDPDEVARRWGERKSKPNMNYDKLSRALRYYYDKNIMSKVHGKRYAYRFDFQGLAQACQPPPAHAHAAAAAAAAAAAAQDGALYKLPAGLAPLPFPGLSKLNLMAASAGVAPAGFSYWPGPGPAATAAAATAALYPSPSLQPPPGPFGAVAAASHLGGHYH
In outline: as §1

The target in a further test is ETV5 (Homo sapiens, UniProt P41161 1-510). In short, it runs like this:
as §1

The next test deals with ELF4 (Homo sapiens, UniProt Q99607 1-663). In outline:
as §1

A further test concerns the target T6, ELK4 (Homo sapiens, UniProt P28324-2 1-405).
T6 sequence: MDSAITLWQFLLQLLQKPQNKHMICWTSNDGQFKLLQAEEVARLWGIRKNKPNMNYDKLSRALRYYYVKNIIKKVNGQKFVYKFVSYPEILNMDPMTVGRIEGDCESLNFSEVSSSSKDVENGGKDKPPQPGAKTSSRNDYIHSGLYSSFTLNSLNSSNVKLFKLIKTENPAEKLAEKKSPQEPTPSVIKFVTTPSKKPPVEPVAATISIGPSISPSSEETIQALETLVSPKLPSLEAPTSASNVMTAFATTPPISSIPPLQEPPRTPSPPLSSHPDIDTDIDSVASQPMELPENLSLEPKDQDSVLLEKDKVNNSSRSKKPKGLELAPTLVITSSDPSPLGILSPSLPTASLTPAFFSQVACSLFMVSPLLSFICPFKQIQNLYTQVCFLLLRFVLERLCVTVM
In outline: as §1

In a further test the target is T7, ETV2 (Homo sapiens, UniProt O00321 1-342).
T7 sequence: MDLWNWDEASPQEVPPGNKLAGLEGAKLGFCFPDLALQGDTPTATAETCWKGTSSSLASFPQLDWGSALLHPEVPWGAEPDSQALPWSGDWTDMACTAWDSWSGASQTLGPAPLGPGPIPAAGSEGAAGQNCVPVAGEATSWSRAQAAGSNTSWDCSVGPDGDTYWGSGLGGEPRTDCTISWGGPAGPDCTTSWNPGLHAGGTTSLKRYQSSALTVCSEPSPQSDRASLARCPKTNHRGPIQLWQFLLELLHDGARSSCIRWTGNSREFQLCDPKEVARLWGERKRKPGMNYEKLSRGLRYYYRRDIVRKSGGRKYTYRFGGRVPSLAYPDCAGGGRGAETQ
In short, it runs like this: as §1

A further test has as its target ETV1 (Homo sapiens, UniProt P50549 1-477). In short, it runs like this: as §1
The target of the next test is T8, ERF (Homo sapiens, UniProt P50548 1-548).
T8 sequence: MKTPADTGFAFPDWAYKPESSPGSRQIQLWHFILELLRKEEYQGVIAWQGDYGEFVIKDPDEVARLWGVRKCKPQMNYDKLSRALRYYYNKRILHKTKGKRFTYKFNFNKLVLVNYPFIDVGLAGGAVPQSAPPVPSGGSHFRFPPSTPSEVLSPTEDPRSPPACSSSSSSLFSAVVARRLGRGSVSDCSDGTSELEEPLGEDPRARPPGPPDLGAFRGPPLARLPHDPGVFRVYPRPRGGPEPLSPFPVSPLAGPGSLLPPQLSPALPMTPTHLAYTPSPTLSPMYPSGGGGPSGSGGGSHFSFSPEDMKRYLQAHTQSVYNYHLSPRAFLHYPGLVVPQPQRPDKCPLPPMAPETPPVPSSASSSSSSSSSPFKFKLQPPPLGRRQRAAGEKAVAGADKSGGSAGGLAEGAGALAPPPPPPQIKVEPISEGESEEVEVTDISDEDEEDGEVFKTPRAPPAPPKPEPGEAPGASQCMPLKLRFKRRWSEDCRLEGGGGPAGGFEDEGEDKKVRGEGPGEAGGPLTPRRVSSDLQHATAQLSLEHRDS
In short, it runs like this:
as §1

A further test has as its target T9, ETV3L (Homo sapiens, UniProt Q6ZN32 1-361).
T9 sequence: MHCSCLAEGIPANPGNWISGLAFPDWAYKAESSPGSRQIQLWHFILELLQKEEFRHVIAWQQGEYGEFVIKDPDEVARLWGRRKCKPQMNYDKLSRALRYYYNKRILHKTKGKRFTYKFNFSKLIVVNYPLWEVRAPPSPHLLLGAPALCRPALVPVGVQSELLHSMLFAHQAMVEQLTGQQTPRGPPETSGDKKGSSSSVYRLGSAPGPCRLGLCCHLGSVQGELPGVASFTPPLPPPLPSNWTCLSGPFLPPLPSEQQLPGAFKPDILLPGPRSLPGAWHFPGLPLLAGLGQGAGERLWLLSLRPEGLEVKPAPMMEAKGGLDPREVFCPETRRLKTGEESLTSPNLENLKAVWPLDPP
In outline:
as §1

The next test addresses T10, ETS2 (Homo sapiens, UniProt P15036 1-469).
T10 sequence: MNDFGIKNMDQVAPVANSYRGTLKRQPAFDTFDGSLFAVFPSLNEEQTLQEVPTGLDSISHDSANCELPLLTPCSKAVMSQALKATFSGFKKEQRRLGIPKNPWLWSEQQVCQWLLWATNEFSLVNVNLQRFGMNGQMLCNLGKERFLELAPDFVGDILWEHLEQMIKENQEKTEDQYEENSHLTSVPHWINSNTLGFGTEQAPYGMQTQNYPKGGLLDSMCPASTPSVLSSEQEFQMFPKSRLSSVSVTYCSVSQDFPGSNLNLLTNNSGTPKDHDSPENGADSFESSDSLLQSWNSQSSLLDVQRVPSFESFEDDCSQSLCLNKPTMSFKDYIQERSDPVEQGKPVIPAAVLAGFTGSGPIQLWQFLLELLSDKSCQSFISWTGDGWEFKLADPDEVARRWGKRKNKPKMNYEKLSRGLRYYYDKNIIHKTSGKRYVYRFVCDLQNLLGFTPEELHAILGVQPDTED
In short, it runs like this:
as §1

Another test has as its target T11, SPDEF (Homo sapiens, UniProt O95238 1-335).
T11 sequence: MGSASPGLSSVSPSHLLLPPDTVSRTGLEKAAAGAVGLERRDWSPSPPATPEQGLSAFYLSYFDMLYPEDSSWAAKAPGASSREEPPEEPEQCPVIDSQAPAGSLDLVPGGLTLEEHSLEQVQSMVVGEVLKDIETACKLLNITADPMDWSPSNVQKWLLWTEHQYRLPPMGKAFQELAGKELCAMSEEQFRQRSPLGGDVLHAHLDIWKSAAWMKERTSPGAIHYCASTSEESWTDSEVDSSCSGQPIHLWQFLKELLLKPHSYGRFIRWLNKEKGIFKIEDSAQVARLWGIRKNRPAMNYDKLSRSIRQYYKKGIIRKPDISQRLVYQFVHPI
In outline: as §1

The next test concerns the target T12, ETV7 (Homo sapiens, UniProt Q9Y603 1-341).
T12 sequence: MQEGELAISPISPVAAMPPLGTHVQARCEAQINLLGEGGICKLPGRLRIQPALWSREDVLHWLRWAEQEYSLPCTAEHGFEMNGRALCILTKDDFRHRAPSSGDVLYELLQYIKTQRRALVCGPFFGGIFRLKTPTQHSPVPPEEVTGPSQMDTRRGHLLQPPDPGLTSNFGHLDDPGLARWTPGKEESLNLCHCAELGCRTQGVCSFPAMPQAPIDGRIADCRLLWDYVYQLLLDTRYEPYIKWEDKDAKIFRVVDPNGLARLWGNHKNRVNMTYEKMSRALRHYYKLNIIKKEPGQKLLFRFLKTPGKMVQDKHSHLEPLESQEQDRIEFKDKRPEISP
In short, it runs like this:
as §1

The next test deals with T13, ETV3 (Homo sapiens, UniProt P41162-2 1-143).
T13 sequence: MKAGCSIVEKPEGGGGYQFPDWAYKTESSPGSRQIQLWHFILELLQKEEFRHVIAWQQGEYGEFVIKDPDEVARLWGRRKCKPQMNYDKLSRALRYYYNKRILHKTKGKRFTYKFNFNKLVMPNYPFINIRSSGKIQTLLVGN
In short, it runs like this:
as §1

A further test has as its target ETV6 (Homo sapiens, UniProt P41212 1-452). In outline:
as §1

Chain of ELF4 (Q99607 whole entry): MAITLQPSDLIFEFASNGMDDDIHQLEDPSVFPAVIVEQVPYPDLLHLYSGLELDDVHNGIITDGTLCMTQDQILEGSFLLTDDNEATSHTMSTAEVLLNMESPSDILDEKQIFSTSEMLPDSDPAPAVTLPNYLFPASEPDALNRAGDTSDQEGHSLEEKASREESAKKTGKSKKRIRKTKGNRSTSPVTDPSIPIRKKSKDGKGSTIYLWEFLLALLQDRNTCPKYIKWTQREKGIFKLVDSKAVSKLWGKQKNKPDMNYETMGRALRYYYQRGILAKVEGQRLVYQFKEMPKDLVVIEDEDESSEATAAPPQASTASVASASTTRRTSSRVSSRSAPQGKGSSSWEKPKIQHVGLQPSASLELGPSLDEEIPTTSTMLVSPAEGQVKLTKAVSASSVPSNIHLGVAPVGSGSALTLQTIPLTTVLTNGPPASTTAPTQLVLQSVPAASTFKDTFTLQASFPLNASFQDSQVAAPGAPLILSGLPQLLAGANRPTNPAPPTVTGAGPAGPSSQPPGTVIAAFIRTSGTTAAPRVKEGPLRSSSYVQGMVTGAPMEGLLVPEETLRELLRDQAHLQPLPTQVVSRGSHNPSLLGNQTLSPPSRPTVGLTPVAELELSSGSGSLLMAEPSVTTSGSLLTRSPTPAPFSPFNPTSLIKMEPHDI
Chain of ETV6 (P41212 whole entry): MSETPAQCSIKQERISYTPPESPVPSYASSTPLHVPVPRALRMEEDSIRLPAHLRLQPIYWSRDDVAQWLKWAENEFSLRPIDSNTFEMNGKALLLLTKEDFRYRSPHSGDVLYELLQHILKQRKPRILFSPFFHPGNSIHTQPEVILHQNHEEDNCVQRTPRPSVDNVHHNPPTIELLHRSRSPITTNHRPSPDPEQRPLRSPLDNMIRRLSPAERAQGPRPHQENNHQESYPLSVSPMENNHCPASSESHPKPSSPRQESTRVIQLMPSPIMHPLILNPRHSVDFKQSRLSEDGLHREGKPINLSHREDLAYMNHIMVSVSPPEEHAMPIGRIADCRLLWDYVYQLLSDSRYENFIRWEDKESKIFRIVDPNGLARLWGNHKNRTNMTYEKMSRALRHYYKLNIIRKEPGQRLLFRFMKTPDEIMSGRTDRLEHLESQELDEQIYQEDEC
Chain of SPIB (Q01892 whole entry): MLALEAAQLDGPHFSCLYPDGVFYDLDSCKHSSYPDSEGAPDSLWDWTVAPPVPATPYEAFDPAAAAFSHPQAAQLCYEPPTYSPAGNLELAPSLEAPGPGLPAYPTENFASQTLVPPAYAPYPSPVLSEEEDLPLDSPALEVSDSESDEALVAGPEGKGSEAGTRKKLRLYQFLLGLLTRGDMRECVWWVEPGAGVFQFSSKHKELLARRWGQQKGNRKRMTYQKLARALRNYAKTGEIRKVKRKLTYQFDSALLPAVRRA
Chain of ELF1 (P32519 whole entry): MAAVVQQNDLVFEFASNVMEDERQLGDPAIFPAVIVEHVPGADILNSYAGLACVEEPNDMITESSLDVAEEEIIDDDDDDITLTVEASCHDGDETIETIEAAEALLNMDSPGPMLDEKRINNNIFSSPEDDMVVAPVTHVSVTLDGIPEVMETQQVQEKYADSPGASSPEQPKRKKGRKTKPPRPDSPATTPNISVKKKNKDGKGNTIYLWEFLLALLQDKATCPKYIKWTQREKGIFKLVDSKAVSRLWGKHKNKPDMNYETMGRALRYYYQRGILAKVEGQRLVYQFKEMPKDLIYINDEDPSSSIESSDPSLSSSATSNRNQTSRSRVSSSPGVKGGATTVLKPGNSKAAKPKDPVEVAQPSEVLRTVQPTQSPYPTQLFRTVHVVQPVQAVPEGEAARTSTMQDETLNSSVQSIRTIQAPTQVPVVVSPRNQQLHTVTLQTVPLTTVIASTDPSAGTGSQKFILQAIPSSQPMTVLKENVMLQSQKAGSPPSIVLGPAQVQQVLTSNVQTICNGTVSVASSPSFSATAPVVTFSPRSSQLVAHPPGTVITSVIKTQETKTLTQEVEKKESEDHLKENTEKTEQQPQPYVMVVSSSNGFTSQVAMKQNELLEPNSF
Chain of ETV5 (P41161 whole entry): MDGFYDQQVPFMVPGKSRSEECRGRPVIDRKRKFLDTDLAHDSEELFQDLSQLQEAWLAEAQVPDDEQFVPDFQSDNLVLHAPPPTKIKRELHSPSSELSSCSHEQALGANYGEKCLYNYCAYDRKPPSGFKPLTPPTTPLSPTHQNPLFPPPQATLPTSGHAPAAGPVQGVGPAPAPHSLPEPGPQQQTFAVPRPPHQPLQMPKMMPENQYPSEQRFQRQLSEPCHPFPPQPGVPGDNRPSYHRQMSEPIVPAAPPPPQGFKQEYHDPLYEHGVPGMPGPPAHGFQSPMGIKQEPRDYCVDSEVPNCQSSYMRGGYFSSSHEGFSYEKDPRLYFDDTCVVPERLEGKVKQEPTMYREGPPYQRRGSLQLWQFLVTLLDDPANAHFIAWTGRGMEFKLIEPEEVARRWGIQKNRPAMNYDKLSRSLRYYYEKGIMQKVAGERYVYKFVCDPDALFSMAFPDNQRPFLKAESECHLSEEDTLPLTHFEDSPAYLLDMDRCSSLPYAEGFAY
Chain of ETV1 (P50549 whole entry): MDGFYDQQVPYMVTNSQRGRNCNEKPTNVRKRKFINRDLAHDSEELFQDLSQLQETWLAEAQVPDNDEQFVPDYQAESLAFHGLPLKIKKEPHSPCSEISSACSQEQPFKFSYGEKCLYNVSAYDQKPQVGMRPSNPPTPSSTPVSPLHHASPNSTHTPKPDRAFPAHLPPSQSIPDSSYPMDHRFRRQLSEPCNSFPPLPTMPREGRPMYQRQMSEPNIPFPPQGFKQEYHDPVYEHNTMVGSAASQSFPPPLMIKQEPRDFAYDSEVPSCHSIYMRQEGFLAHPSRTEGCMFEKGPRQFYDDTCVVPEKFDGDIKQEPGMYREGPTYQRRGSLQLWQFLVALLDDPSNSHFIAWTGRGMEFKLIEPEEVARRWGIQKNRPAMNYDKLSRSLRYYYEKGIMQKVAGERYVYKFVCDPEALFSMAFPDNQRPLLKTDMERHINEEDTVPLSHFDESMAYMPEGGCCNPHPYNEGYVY

Regarding CCCCCC, the binding signal with ELK1 is 1.04 fold enrichment (6-mer frequency, TF over GST control); in the test with GABPA it was 1.08 fold enrichment (6-mer frequency, TF over GST control); in the test with ERG it was 1.07 fold enrichment (6-mer frequency, TF over GST control); with ELF1, 1.08 fold enrichment (6-mer frequency, TF over GST control); with EHF, 1.06 fold enrichment (6-mer frequency, TF over GST control); with SPI1, 1.07 fold enrichment (6-mer frequency, TF over GST control). The binding signal is 1.1 fold enrichment (6-mer frequency, TF over GST control) with SPIB; 1.03 fold enrichment (6-mer frequency, TF over GST control) with FEV; 1.09 fold enrichment (6-mer frequency, TF over GST control) in the test with ETV5; 1.16 fold enrichment (6-mer frequency, TF over GST control) in the test with ELF4; 1.23 fold enrichment (6-mer frequency, TF over GST control) with ELK4; 1.26 fold enrichment (6-mer frequency, TF over GST control) in the test with ETV2. For the same sequence, the binding signal with ETV1 was 1.11 fold enrichment (6-mer frequency, TF over GST control); in the test with ERF, 1.05 fold enrichment (6-mer frequency, TF over GST control); with ETV3L, 1.07 fold enrichment (6-mer frequency, TF over GST control); with ETS2, 1.1 fold enrichment (6-mer frequency, TF over GST control); in the test with SPDEF it was 1.08 fold enrichment (6-mer frequency, TF over GST control); with ETV7, 1.13 fold enrichment (6-mer frequency, TF over GST control). For the same sequence, the binding signal with ETV3 is 1.14 fold enrichment (6-mer frequency, TF over GST control); in the test with ETV6 it was 1.06 fold enrichment (6-mer frequency, TF over GST control).

These data come from publication PMC7862700, “An all-to-all approach to the identification of sequence-specific readers for epigenetic DNA modifications on cytosine”.
